# PubChem BioAssay (NCATS)
# Inconclusive results are not listed. A call without a number means that no potency is given here. Activity calls are given as the source filed them. Unless noted, the call rests on the fitted dose curve.
# Columns and labels:
# [1] = qHTS for Inhibitors of the Functional Ribonucleoprotein Complex (vRNP) of Lassa (LASV) Arenavirus: LASV Primary Screen - GLuc reporter signal (AID 1347082; calls by dose curve; tested in HEK293 reporter line; further: nearly all actives have a fitted effect of over 60% in size; further: potency means the concentration at half of the fitted maximal effect)
# [2] = Primary qHTS for inhibitors of SARS-S pseudo-typed particle cell entry (AID 1479145); further: nearly all actives have a fitted effect of over 45% in size
# [3] = Primary qHTS for Huh7 cytotoxicity: counterscreen for inhibitors of MERS-S pseudotyped particle cell entry (AID 1479147); conditions: outcome: dose series up to 57.1 µM unless noted
# [4] = Primary qHTS for inhibitors of MERS-S pseudo-typed particle cell entry (AID 1479149); further: nearly all actives have a fitted effect of over 60% in size
# [5] = Cytotoxicity counterscreen for inhibitors of SARS-CoV-2 cell entry (AID 1645845); further: nearly all actives have a fitted effect of over 50% in size
# How it was run: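 After a 15 min room-temperature ATPLite 1step step, luminescence reflected ATP remaining in HEK293-ACE2 cells exposed to compound for 1 h plus 48 h at 37 C, with percent activity set by cell and no-cell controls.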
# [6] = molecular target: Nucleoprotein (Lymphocytic choriomeningitis virus (strain Armstrong)) (UniProt P09992); assay: qHTS for Inhibitors of the Functional Ribonucleoprotein Complex (vRNP) of Lymphocytic Choriomeningitis Arenaviruses (LCMV): LCMV Primary Screen - GLuc reporter signal (AID 1347086); further: nearly all actives have a fitted effect of over 70% in size
# Sequence of Nucleoprotein (Lymphocytic choriomeningitis virus (strain Armstrong)) (P09992 whole entry, looked up): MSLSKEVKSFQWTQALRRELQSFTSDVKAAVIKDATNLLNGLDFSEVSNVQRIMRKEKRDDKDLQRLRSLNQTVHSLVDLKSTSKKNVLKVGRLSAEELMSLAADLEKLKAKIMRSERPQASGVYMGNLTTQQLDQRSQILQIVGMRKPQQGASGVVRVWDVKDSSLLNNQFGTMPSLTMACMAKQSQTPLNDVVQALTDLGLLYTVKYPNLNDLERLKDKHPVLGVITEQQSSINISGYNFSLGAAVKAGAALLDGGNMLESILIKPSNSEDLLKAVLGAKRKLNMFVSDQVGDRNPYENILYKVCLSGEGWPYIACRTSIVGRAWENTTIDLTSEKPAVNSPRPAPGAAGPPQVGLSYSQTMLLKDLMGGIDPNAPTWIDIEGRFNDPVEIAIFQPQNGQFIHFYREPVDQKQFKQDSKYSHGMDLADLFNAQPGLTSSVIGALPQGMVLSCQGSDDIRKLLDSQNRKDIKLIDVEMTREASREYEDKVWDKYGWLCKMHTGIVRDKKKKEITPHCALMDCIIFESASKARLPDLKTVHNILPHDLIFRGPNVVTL
# [7] = Primary qHTS to identify inhibitors of SARS-CoV-2 cell entry (AID 1645846); conditions: activity change, negative = inhibition: at 57.1 µM (top of the series) unless noted; further: nearly all actives have a fitted effect of over 45% in size; further: potency means the concentration at half of the fitted maximal effect
# How it was run: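 HEK293 cells stably expressing human ACE2, pre-treated 1 h with compound, then infected with MLV particles pseudotyped with Wuhan-Hu-1 spike (C-terminal 19-aa truncation). Luciferase luminescence after 48 h at 37 °C, normalised to spike PP and bald PP.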
# [8] = qHTS Assay for Lipid Storage Modulators (AID 1519); conditions: Drosophila S3 cells, BODIPY lipid droplet/cell ratio, laser cytometry, cells loaded with oleic acid
# How it was run: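 Cells seeded at 5,000 per well were treated with compounds over a concentration series and loaded with oleic acid (400 uM, as added). Lipid droplet fluorescence (488 nm excitation, 500-530 nm channel) was read by laser-scanning cytometry and normalized to 20 uM Triacsin C.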
# [9] = qHTS profiling of the MIPE4 collection as inhibitors of Plasmodium falciparum (3D7) proliferation (AID 743344; call rule not given here); conditions: P. falciparum 3D7 in erythrocytes, SYBR Green DNA fluorescence, 72 h; at 28.5 µM (top of the series) unless noted
# How it was run: (§1)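 Parasite DNA was quantified by SYBR Green I fluorescence (ex 485, em 535 nm) after overnight lysis in saponin/Triton buffer at room temperature. Cultures at 0.3% parasitemia and 2.5% hematocrit were first exposed to compound for 72 h at 37 C; signals were normalised to artemisinin (0.29 uM) and vehicle wells.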
# [10] = qHTS profiling of the MIPE4 collection as inhibitors of Plasmodium falciparum (DD2) proliferation (AID 743345; call rule not given here); conditions: P. falciparum Dd2 in erythrocytes, SYBR Green DNA, 72 h; at 28.5 µM (top of the series) unless noted
# How it was run: as §1
# [11] = Primary qHTS for Vero E6 cytotoxicity: counterscreen for inhibitors of SARS-S pseudo-typed particle cell entry (AID 1479150); conditions: outcome: dose series up to 57.1 µM unless noted
# [12] = Inducers of the Endoplasmic Reticulum Stress Response (ERSR) in human glioma: Validation (AID 504836; active means well fitted curve in the direction sought with a large enough effect; an effect the other way counts as inactive or inconclusive)
# How it was run: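 Stably transfected U87-MG human glioma cells carrying a GRP78-based luminescent sensor were seeded at 1000 cells/well, pin-dosed with compounds and incubated 16 h. Luciferase reagent was then added, and end-point luminescence was read after 10 min at room temperature.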
# [13] = molecular target: Alpha-galactosidase (Coffea arabica) (UniProt Q42656); assay: Counterscreen for Glucocerebrosidase Inhibitors: qHTS Assay for Coffee Bean alpha-Galactosidase at pH 4.5 (AID 957; active means well fitted curve in the direction sought with a large enough effect; an effect the other way counts as inactive or inconclusive)
# Sequence of Alpha-galactosidase (Coffea arabica) (Q42656 whole entry, looked up): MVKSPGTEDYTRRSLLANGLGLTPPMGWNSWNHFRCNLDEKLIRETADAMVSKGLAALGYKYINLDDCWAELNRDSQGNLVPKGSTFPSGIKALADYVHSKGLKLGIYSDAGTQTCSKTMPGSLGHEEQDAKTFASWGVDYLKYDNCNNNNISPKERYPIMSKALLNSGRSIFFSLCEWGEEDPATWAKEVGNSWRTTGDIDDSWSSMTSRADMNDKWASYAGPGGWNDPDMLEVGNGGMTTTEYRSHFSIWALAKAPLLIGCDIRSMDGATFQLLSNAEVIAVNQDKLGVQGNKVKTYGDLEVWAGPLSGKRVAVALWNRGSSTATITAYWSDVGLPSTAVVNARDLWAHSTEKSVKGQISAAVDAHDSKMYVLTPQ
# How it was run: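 Fluorogenic read-out: 4-methylumbelliferone at Ex 365/Em 440 nm after NaOH/glycine stop (pH 10). Enzyme 2 nM, 4-MU-alpha-galactoside 80 uM, citrate buffer pH 4.5, 20 min RT; normalized to no-enzyme and enzyme controls.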
# [14] = molecular target: Alpha-galactosidase (Coffea arabica) (UniProt Q42656); assay: Counterscreen for Glucocerebrosidase Inhibitors: qHTS Assay for Coffee Bean alpha-Galactosidase at pH 5.9 (AID 998; active means well fitted curve in the direction sought with a large enough effect; an effect the other way counts as inactive or inconclusive)
# How it was run: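 In 50 mM citric acid pH 5.9 with 0.005% Tween-20, coffee bean enzyme hydrolyses 80 uM 4-MU alpha-D-galactopyranoside over 20 min at RT. Activity is normalized to controls; AC50 comes from Hill-modelled concentration-response data.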
# [15] = Validation screen for inhibitors of Lassa infection (AID 463096); further: potency means the concentration at half of the fitted maximal effect
# [16] = qHTS for Inhibitors of the Functional Ribonucleoprotein Complex (vRNP) of Lassa (LASV) Arenavirus: Viability assay - alamar blue signal for LASV Primary Screen (AID 1347083; calls by dose curve; tested in HEK293 reporter line; further: nearly all actives have a fitted effect of over 80% in size; further: potency means the concentration at half of the fitted maximal effect)
# [17] = molecular target: Voltage-gated inwardly rectifying potassium channel KCNH2 (Homo sapiens) (UniProt Q12809); assay: qHTS Assay for Small Molecule Inhibitors of the Human hERG Channel Activity (AID 588834; active means well fitted curve in the direction sought with a large enough effect; an effect the other way counts as inactive or inconclusive;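 further: potency means the concentration at half of the fitted maximal effect; lower thallium flux fluorescence means stronger hERG block; nearly all actives have a fitted effect of over 50% in size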)
# Sequence of Voltage-gated inwardly rectifying potassium channel KCNH2 (Homo sapiens) (Q12809 whole entry, looked up): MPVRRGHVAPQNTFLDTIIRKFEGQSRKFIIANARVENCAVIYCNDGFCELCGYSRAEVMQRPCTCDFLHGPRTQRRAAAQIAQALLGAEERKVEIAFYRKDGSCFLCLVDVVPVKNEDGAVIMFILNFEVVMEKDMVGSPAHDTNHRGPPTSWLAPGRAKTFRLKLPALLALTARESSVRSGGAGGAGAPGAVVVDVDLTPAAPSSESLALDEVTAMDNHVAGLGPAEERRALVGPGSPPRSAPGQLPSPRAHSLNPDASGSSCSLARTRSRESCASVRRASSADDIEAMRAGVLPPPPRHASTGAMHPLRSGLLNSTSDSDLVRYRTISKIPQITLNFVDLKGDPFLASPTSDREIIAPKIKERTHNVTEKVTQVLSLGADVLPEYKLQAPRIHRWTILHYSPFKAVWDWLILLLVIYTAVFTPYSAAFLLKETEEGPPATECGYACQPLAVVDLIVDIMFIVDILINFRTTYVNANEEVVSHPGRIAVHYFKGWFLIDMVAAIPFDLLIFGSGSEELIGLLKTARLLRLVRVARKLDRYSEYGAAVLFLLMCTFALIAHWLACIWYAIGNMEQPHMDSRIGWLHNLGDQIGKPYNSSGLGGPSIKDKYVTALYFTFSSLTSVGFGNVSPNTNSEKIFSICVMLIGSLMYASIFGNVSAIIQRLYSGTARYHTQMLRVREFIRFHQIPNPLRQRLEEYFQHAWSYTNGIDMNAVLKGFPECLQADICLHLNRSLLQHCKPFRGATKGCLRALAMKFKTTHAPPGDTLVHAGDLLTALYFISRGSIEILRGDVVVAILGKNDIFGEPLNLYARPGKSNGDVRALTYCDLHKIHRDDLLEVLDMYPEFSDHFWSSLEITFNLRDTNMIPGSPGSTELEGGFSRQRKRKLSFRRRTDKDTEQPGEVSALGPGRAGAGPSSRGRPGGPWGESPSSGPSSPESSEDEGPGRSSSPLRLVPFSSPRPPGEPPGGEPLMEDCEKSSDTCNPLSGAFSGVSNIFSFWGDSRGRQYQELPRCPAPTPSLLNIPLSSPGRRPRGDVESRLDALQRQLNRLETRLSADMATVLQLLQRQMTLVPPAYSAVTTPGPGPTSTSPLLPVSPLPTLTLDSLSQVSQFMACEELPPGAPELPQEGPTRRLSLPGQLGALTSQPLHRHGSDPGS
# How it was run: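 Thallium serves as surrogate for K+ influx through BacMam-delivered hERG in U2OS cells. Compounds are added for about 10 minutes after dye loading; stimulation buffer then starts flux, monitored kinetically on FDSS.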
# [18] = molecular target: Rap guanine nucleotide exchange factor 3 (Homo sapiens) (UniProt O95398); assay: Confirmatory qHTS for agonist of cAMP-regulated guanine nucleotide exchange factor 3 (EPAC1) (AID 1645881; active means well fitted curve in the direction sought with a large enough effect; an effect the other way counts as inactive or inconclusive;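 further: EPAC1 catalysed release of BODIPY-GDP from Rap1B seen as fluorescence loss; nearly all actives have a fitted effect of over 75% in size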)
# Sequence of Rap guanine nucleotide exchange factor 3 (Homo sapiens) (O95398 whole entry, looked up): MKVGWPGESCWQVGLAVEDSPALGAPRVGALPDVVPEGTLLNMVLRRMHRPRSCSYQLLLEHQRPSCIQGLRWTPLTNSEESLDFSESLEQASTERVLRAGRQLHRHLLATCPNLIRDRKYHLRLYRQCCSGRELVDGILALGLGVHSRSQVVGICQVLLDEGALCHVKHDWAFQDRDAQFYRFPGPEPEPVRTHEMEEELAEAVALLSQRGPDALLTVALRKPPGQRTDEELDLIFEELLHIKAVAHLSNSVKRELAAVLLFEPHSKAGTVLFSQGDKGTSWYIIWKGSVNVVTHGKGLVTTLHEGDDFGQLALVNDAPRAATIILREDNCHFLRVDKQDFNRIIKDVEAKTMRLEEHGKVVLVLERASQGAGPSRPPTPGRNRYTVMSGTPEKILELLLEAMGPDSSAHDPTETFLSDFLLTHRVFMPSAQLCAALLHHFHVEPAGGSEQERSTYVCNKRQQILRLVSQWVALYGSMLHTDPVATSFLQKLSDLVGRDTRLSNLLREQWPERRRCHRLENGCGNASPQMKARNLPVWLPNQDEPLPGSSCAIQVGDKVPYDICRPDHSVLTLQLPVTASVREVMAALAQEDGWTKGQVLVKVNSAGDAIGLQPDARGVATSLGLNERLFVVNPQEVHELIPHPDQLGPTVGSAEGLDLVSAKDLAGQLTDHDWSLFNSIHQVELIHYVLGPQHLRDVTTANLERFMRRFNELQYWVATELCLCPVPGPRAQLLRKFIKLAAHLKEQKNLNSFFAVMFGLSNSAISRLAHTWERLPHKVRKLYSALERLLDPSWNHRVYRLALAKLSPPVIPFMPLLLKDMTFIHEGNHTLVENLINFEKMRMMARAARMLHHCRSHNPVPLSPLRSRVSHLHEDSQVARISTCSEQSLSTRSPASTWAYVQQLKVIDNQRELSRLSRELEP
# [19] = molecular target: Rap guanine nucleotide exchange factor 4 (Homo sapiens) (UniProt Q8WZA2); assay: Confirmatory qHTS for agonist of cAMP-regulated guanine nucleotide exchange factor 4 (EPAC2) (AID 1645884; active means well fitted curve in the direction sought with a large enough effect; an effect the other way counts as inactive or inconclusive;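 further: nucleotide exchange releases bodipy-GDP from Rap1 and this lowers its fluorescence; nearly all actives have a fitted effect of over 65% in size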)
# Sequence of Rap guanine nucleotide exchange factor 4 (Homo sapiens) (Q8WZA2 whole entry, looked up): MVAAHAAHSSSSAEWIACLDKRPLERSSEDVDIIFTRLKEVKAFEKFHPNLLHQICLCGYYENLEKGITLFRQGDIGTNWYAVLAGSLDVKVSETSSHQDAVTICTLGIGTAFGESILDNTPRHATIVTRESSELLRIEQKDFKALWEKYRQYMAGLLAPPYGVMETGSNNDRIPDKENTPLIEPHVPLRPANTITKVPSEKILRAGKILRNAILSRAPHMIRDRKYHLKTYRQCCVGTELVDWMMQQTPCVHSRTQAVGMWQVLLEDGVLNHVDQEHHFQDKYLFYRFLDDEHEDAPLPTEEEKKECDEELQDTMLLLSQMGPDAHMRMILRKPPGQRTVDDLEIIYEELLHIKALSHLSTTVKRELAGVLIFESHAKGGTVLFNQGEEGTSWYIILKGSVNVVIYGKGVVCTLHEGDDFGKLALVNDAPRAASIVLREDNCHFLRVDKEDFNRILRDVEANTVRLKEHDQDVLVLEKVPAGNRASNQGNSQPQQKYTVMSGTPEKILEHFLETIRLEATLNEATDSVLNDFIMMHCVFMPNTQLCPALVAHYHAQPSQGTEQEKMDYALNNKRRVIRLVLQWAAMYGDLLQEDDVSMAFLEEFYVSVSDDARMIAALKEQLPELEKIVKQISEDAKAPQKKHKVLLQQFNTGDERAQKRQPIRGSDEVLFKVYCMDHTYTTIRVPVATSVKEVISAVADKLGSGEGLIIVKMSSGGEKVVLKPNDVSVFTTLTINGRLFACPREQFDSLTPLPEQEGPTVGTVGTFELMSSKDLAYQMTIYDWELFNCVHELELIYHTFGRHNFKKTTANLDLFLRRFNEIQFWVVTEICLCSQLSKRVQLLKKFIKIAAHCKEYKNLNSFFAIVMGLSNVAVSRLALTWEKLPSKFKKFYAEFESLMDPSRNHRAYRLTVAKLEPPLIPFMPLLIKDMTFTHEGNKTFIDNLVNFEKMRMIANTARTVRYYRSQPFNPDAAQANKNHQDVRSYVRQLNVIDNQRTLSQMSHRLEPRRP
# [20] = molecular target: Rap guanine nucleotide exchange factor 4 (Homo sapiens) (UniProt Q8WZA2); assay: Confirmatory qHTS for antagonist of cAMP-regulated guanine nucleotide exchange factor 4 (EPAC2) (AID 1645885; active means well fitted curve in the direction sought with a large enough effect; an effect the other way counts as inactive or inconclusive; further: nearly all actives have a fitted effect of over 25% in size)
# [21] = molecular target: Rap guanine nucleotide exchange factor 3 (Homo sapiens) (UniProt O95398); assay: Counterscreen qHTS for antagonist of cAMP-regulated guanine nucleotide exchange factor 3 (EPAC1) (AID 1645888; active means well fitted curve in the direction sought with a large enough effect; an effect the other way counts as inactive or inconclusive;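 further: fluorescence loss as bound BODIPY-GDP is released from Rap1B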)
# How it was run: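 Measured: fluorescence of BODIPY-GDP bound to Rap1B, which falls as exchange proceeds. Conditions include 50 uM competing GDP, 5 and 30 min reads, and a later cAMP challenge for antagonist detection.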
smiles,measurement,setting,value
O=C(O)c1c(Cl)c(Cl)c(Cl)c(Cl)c1-c1c2cc(I)c(=O)c(I)c-2oc2c(I)c(O)c(I)cc12,Potency,[1],inactive
same,Potency,[2],inactive
same,outcome,[3],inactive
same,Potency,[4],inactive
same,Potency,[5],inactive
CC[C@H](C)[C@@H]1NC(=O)CNC(=O)c2csc(n2)[C@H](C(C)(C)O)OC(=O)C(C)(C)[C@H](CCCC(C)(Cl)Cl)OC(=O)c2csc1n2,Potency,[1],inactive
same,Potency,[6],inactive
NC(=O)c1cnc(-c2ccc(C3(N)CCC3)cc2)c(-c2ccccc2)c1,Potency,[1],inactive
same,Potency,[6],inactive
same,Potency,[5],inactive
CNC(=O)[C@H](Cc1ccccc1)NC(=O)[C@H](CC(C)C)[C@H](CSc1cccs1)C(=O)NO,Potency,[1],inactive
same,Potency,[6],inactive
same,Potency,[5],inactive
same,"activity change, negative = inhibition",[7],-35.2%
COc1cc(OC)c2c(c1Cl)O[C@@]1(C2=O)[C@H](C)CC(=O)C[C@@H]1OC,Potency,[1],inactive
same,Potency,[6],inactive
O=C(/C=C/c1ccc(O)c(O)c1)OC(Cc1ccc(O)c(O)c1)C(=O)O (configuration not stated),Potency,[1],inactive
same,Potency,[6],inactive
O=C(CCCCCCC(=O)Nc1ccc([C@H]2O[C@@H](CSc3nc(-c4ccccc4)c(-c4ccccc4)o3)C[C@@H](c3ccc(CO)cc3)O2)cc1)NO,Potency,[1],inactive
same,Potency,[6],inactive
same,outcome,[5],inactive [at 11.3 µM]
same,"activity change, negative = inhibition",[7],1.44% [at 11.3 µM]
CC(C(=O)O)c1ccc(-c2ccccc2)c(F)c1 (configuration not stated),"activity change, negative = inhibition",[8]; at 57.5 µM (top of the series),7.18% (inactive)
same,max response,[8]; measured here: cell count channel max response,15.4%
same,max response,[8]; measured here: lipid channel max response,28.2%
same,"parasite growth, % of DMSO control",[9],86.5%
same,"parasite growth remaining, % of DMSO control (lower = more inhibition)",[10],95.5%
same,Potency,[1],inactive
same,Potency,[2],inactive
same,outcome,[3],inactive
same,Potency,[4],inactive
same,outcome,[11],inactive
same,Potency,[5],inactive
same,Potency,[7],inactive
same,"activity change, negative = inhibition",[7],-16.8%
Cc1ccc(/C=N/NC(=O)c2ccccc2Oc2ccccc2)o1,Potency,[1],inactive
same,Potency,[6],inactive
same,Potency,[7],inactive
Brc1c(Br)c(Br)c2[nH]cnc2c1Br,outcome,[12],inactive
same,Potency,[1],inactive
same,Potency,[6],inactive
N=C(N)c1ccc(OCCCCCOc2ccc(C(=N)N)cc2)cc1 (tested in a mixture with another compound),outcome,[13],inactive
same,outcome,[14],inactive
same,Potency,[15],inactive
same,outcome,[12],inactive
same,Potency,[1],7.08 µM (active)
COCCOc1nc(-c2ccc(Cl)c(Cl)c2)n(-c2ccc(NC(=O)CCl)cc2)n1,Potency,[16],inactive
c1nc2nc(Nc3ccc(N4CCOCC4)cc3)nc(NC3CCCCC3)c2[nH]1,Potency,[1],inactive
same,Potency,[5],inactive
CC[C@]12C=CCN3CC[C@@]4(c5cc([C@@]6(C(=O)OC)C[C@H]7C[C@@H](C(C)(F)F)CN(Cc8c6[nH]c6ccccc86)C7)c(OC)cc5N(C)[C@H]4[C@@](O)(C(=O)OC)[C@H]1OC(C)=O)[C@@H]32,Potency,[16],0.0172 µM (active)
O=Nc1c(-c2c(O)[nH]c3ccccc23)[nH]c2ccccc12,outcome,[13],inactive
same,outcome,[14],inactive
same,Potency,[1],inactive
CN1c2ccccc2C(=O)N2CCc3c([nH]c4ccccc34)C21 (configuration not stated),Potency,[1],inactive
same,Potency,[7],6.31 µM (active)
COc1cc2c(cc1O)CCC1C2CC[C@@]2(C)C1CC[C@@H]2O (some centres not stated),Potency,[16],5.44 µM (active)
CN(C)c1cc2c(Nc3ccc4c(cnn4Cc4ccccc4)c3)ncnc2cn1,outcome,[13],inactive
same,outcome,[14],inactive
same,outcome,[12],inactive
same,Potency,[1],inactive
Oc1ccc2ccccc2c1SSc1c(O)ccc2ccccc12,outcome,[12],inactive
same,Potency,[1],inactive
same,Potency,[5],inactive
COc1ccc(NC(=O)c2ccc(-c3ccc(-c4noc(C)n4)cc3C)cc2)cc1N1CCN(C)CC1,outcome,[13],inactive
same,outcome,[14],inactive
same,Potency,[15],7.94 µM (active)
same,outcome,[12],inactive
same,Potency,[1],inactive
O[Si](CCCN1CCCCC1)(c1ccc(F)cc1)C1CCCCC1 (configuration not stated),outcome,[12],inactive
same,Potency,[17],14.1 µM (active)
same,Potency,[1],inactive
CC1CNCCN1S(=O)(=O)c1cccc2cnccc12 (configuration not stated),Potency,[15],inactive
same,outcome,[12],inactive
same,Potency,[1],inactive
CCOC(=O)N1c2ccc(C(F)(F)F)cc2[C@@H](N(Cc2cc(C(F)(F)F)cc(C(F)(F)F)c2)C(=O)OC)C[C@H]1CC,Potency,[1],inactive
same,Potency,[5],inactive
same,Potency,[7],inactive
Cc1cc(Nc2ncnc3ccc(-c4ccc(CNCCS(C)(=O)=O)o4)cc23)ccc1Oc1ccn2ncnc2c1,Potency,[1],15.3 µM (active)
same,Potency,[5],inactive
same,Potency,[7],inactive
O=C(Nc1nc2cccc(-c3ccc(CN4CCS(=O)(=O)CC4)cc3)n2n1)C1CC1,Potency,[16],38.5 µM (active)
COc1cc2c(cc1OC)-c1c(OC)c(OC)cc3c1C(C2)N(C)CC3 (configuration not stated),Potency,[1],inactive
same,outcome,[18],inactive
same,outcome,[19],inactive
same,Potency,[20],inactive
same,outcome,[21],inactive
CCN(CC)CCCC(C)Nc1nc(C)cc(Nc2ccc3nc(C)cc(N)c3c2)n1 (configuration not stated),Potency,[1],inactive
same,Potency,[5],inactive
same,"activity change, negative = inhibition",[7],-23.9%
CCC1(O)CC2CN(CCc3c([nH]c4ccccc34)[C@@](C(=O)OC)(c3cc4c(cc3OC)N(C=O)C3[C@]45CCN4CC=C[C@@](CC)([C@@H](OC(C)=O)[C@]3(O)C(=O)OC)[C@H]45)C2)C1 (some centres not stated),Potency,[15],20 µM (active)
same,outcome,[12],inactive
same,Potency,[1],inactive
O=c1cc(-c2ccccc2)[nH]c2nc(Cl)ccc12,outcome,[13],inactive
same,outcome,[14],inactive
same,Potency,[15],inactive
same,outcome,[12],inactive
same,Potency,[1],inactive
CCOC(=O)C1=C(C)NC(C)=C(C(=O)OCC)C1c1c(F)c(F)c(F)c(F)c1F,outcome,[12],inactive
same,Potency,[1],inactive
CCCCC[C@H](CC(=O)NO)C(=O)N[C@H](C(=O)N1CCC[C@H]1CO)C(C)C,Potency,[15],inactive
same,outcome,[12],inactive
same,Potency,[1],inactive
